According to ChEMBL document CHEMBL3988442, “University of Dundee, Small-Polar-MMV Screening Library” (2021):

Target: T1, Arginase-2, mitochondrial (Homo sapiens) (UniProt P78540)
T1 sequence (whole entry): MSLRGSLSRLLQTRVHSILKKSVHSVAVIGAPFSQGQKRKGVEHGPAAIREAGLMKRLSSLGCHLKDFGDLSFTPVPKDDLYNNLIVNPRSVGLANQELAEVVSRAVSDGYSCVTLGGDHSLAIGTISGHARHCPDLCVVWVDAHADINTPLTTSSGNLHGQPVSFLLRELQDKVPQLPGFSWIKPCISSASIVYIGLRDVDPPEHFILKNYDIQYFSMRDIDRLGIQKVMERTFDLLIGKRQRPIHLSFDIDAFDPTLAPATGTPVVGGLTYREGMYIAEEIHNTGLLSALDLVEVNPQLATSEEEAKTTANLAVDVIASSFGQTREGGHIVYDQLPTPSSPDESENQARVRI
Assay: in vitro enzyme assay to detect the production of urea directly proportional to the activity of Arginase II
Type: functional
Design: scale not given: in the data most compounds retested in dose-response had high values
Details: 33.3 µM

Row | Structure (SMILES) | Percent Effect
1 | O=C(Nc1nc2c(s1)CCC2)c1cccnc1N1CCOCC1 | 11.8%
2 | Cc1ncsc1C(=O)NC1CCN(Cc2cccnc2)CC1 | 2.85%
3 | CCN1CCN(c2ncc(-c3cc(C)no3)c(-c3ccc(C)s3)n2)CC1 | -4.41%
4 | COc1ccc(C2CCCN2C(=O)NCCNc2ncccn2)cc1 (stereo not given) | 6.36%
5 | COCCN1C(=O)C[C@H]2[C@H]1CCN2Cc1ccc(OC)cc1 | 7.69%
6 | O=C(NCCc1cccs1)[C@H]1CO[C@H]2CCNC[C@H]2C1 | 6.05%
7 | Cc1cnn(CCNCc2ccc(OCc3csc(C)n3)cc2)c1 | -1.04%
8 | O=C(CN1CCCC(O)C1)NC(=O)NCc1cccs1 (stereo not given) | -3.55%
9 | Cc1cc(C[S+]([O-])CC(=O)Nc2c(C)cccc2C)no1 (stereo not given) | 4.63%
10 | COCCN1CCC2(CC1)CC(COC)N(c1ncccn1)C2 (stereo not given) | -19.3%
11 | Cc1noc([C@H]2C[C@H]3OCC[C@H]3N(S(=O)(=O)C3CC3)C2)n1 | -1.6%
12 | O=C(Cc1cccc(F)c1)NCCNCc1ccco1 | -2.13%
13 | CC(=O)Nc1cccc(C(=O)Nc2cnc3n2CCCC3)c1 | 3.53%
14 | Cc1nc(C)n(CC2CCCN2CC(=O)NCc2ccco2)n1 (stereo not given) | -1.36%
15 | O=C(c1n[nH]c2ccccc12)N1CCCC1c1noc(C2CC2)n1 (stereo not given) | 5.32%
16 | Cn1cc(N2CCCC(NCc3cccc4c3OCCCO4)C2)cn1 (stereo not given) | -4.01%
17 | CC(C)c1noc(C(C)N2CCN(CCN3CCCC3=O)CC2)n1 (stereo not given) | 1.6%
18 | Cc1cc(S(=O)(=O)N2CCCc3ccc(F)cc32)sc1C(=O)O | 4.69%
19 | Cc1nc(C2CCCN2CCCNS(C)(=O)=O)no1 (stereo not given) | 4.98%
20 | Cc1ncsc1CN1CC[C@H]2OCC[C@@]2(C(=O)NC(C)C)C1 | 0.645%
